KCNQ2 block – inhibitors of rat KCNQ2 potassium channel | 310,000 tested, 1.1% active | B-score at 10 µM | CHO-K1 KCNQ2, FluxOR thallium flux, 20 min; active compounds read low;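 active means fluorescence ratio B-score at most minus 3 library SDs, with starting brightness B-score within 2 library SDs, cut at about -5.5 in these data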
Target sequence (O88943 whole entry, looked up): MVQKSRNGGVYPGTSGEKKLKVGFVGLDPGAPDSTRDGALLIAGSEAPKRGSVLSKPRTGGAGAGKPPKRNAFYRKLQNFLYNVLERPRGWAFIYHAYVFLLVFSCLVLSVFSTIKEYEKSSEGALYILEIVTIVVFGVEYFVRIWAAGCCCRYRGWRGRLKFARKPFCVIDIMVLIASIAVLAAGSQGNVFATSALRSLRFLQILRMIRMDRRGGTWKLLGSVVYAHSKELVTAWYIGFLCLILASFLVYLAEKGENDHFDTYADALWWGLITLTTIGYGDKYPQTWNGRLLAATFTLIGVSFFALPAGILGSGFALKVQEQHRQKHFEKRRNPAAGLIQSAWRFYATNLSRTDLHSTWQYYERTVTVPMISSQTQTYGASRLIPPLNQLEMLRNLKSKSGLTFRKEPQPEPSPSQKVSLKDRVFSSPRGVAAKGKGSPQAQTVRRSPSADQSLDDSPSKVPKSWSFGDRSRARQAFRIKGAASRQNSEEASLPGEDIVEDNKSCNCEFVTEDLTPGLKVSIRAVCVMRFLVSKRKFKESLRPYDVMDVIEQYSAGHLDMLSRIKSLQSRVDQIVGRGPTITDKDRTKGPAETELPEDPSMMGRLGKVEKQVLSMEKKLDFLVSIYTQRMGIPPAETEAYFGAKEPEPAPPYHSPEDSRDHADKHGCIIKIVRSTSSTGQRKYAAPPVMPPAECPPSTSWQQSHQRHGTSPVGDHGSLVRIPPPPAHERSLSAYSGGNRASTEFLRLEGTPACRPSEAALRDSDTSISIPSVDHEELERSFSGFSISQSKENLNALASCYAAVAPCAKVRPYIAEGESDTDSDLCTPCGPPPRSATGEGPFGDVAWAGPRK
KCNQ2 enhance – potentiators of rat KCNQ2 potassium channel; O88943; CHO-K1 KCNQ2, FluxOR thallium flux fluorescence; active compounds read high; B-score at 10 µM; 310,000 tested, 0.54% active;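 active means fluorescence ratio B-score at least 3 SD of library B-scores, with initial fluorescence B-score within 3 of them, cut at about 5.3 in these data; same plate scores as AID 2156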;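 further: B-score of peak minus minimum over baseline fluorescence ratio after K+ and Tl+ stimulus; positive B-score means potentiation of KCNQ2 with more thallium influx and brighter signal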
A number is an active result; n = inactive; x = no result shown. Shown are actives, neighbours in structure and some others; about 1.6% of the full set was active somewhere.

SMILES | KCNQ2 block | KCNQ2 enhance
Clc1ccccc1Cn1c(/C=C/c2ccco2)nc2ccccc21 | -7 | n
OC1(c2ccc(Br)cc2)CN(c2ccccc2)C2=[N+]1CCS2 (stereo not drawn) | -6 | n
CCN1CCc2nc3ccccc3c(C(=O)Nc3ccc(NC(C)=O)cc3)c2C1 | n | n
Cn1nc(C(F)(F)F)c(/C=N/OC(=O)c2ccccc2Cl)c1SCc1ccccc1Cl | -5.95 | n
CCCC[C@@H]1C[C@H]1[C@@H](NC(=O)c1ccco1)c1ccccc1C(F)(F)F | n | x
O=C(O)CCc1cc(I)c(Oc2ccc(O)c(I)c2)c(I)c1 | n | 32
CN(CC(=O)Nc1ccccc1Cl)C(=O)CSc1nnc(N)s1 | n | x
N=c1n(Cc2ccc(Cl)cc2)c2ccccc2n1CC(O)COc1ccccc1 (stereo not drawn) | n | x
O=C(c1ccc(C(F)(F)F)cc1)C1CCCN(C(=O)CN2CCCC2=O)C1 (stereo not drawn) | n | n
CN(C)c1ccc(/C=N/N2C(=S)SC(C)(C)C2N(O)C(=O)Nc2ccc([N+](=O)[O-])cc2)cc1 (stereo not drawn) | -6.8 | n
c1ccc(Nc2scc(-c3ccccc3)[n+]2Cc2ccco2)cc1 | -6.44 | n
CCOc1ccc(Cl)cc1CNCCCSc1ncccn1 | n | x
Cc1ccc(C)c(NC(=O)Cc2coc3cc4c(cc23)CCC4)c1 | n | n
O=C1C[C@@H](c2ccccc2)Oc2cc(O)cc(O)c21 | n | n
CCOC(=O)c1cc(CC)sc1NC(=O)Cc1ccccc1 | -5.73 | n
Cc1nc2c(cc1NC(=O)C(C)(C)C)nc(C)n2Cc1ccccc1 | n | 7.28
CCN(CCCNC(=O)CCCN1C(=O)COc2ccc(C)cc21)c1cccc(C)c1 | -6.31 | n
COc1ccc(O[C@H]2C=C[C@@H](c3ccccc3)O[C@@H]2CO/N=C(\C)CCN2CCc3nc(-c4ccccc4)c(-c4ccccc4)cc3C2)cc1 | n | 7.5
CCN(CC)S(=O)(=O)c1c(OC)cc(C)c(Cl)c1C | n | n
Nn1c(=S)[nH]c2sc3c(c2c1=O)CCCC3 | n | n
CC1(C)Cc2cccc(OCC(=O)NCCOc3ccccc3)c2O1 | n | x
Cc1ccc(OCc2nnc(SCC(=O)C(C)(C)C)n2Cc2ccco2)cc1 | -7 | n
Cc1cccc2cc(C#N)c(SCC(=O)N3CC(=O)Nc4ccccc43)nc12 | n | n
CCCCc1cc(=O)oc2cc(C)cc(OCC(=O)NC(Cc3ccc(Cl)cc3)C(=O)O)c12 (stereo not drawn) | n | x
COc1ccc(OC)c(C2CC(c3c(-c4ccccc4)c4cc(Cl)ccc4[nH]c3=O)=NN2S(C)(=O)=O)c1 (stereo not drawn) | -7.05 | n
SMILES | KCNQ2 block | KCNQ2 enhance
O=C(Nc1ccccc1Cl)C1CCCN(S(=O)(=O)c2ccc(-n3cnnn3)cc2)C1 (stereo not drawn) | n | x
COc1cc([N+](=O)[O-])cc(/C=N/NC(=O)C(C)Nc2cccc3ccccc23)c1O (stereo not drawn) | n | n
O=C(Nc1cccc(NC(=O)c2ncn[nH]2)c1)c1cccc(Cl)c1 | n | n
O=C1c2ccccc2C(Nc2ccc(Cl)cn2)N1Cc1ccccc1 (stereo not drawn) | -6.49 | n
CC(=O)Nc1ccc(OCC(O)CN2CCN(c3ccc(F)cc3)CC2)cc1 (stereo not drawn) | n | n
Cc1ccc(NS(=O)(=O)c2ccc(-c3cnc(C4CC4)o3)cc2)cc1 | n | x
COc1ccc(-c2cn[nH]c2-c2ccc(O)cc2O)cc1 | n | x
COc1cccc2c1cc1c(=O)n(CC(=O)N3CCCCCC3)nc(C)n12 | -5.7 | n
Cc1ccc(CNC(=O)CCSCc2ccccc2F)cc1 | n | x
CCOC(=O)C1CCCN(C(=O)Cn2nc(C)n3c(cc4c(OC)cccc43)c2=O)C1 (stereo not drawn) | n | n
COc1ccc(NC(=O)CC23CC4CC(CC(C4)C2)C3)cn1 | n | 18
Clc1ccc(CSc2ccc(-c3ccccn3)nn2)cc1 | n | x
Cc1cc(NC(=O)c2coc(=O)c(Br)c2)ccc1C(C)C | n | x
c1csc(-c2noc(COc3ccc4c(c3)CCCC4)n2)c1 | -6.04 | n
CCCOc1ccc(C(=O)N2CCN(Cc3ccc4c(c3)OCO4)CC2)cc1 | n | x
CC(NC(=O)CCCCCN1C(=O)c2ccccc2C1=O)c1ccc2c(c1)CCCC2 (stereo not drawn) | n | n
C=CCN1CC(=O)N2C(c3ccccc3)c3[nH]c4ccccc4c3C[C@H]2C1=O (stereo partly drawn) | n | n
Cc1nc(NC(=O)CSc2nnc(-c3ccc4c(c3)OCO4)o2)c(Cl)cc1Cl | n | 18
O=C(CSCc1ccc(F)cc1)NCc1ccc2c(c1)OCO2 | n | x
CCc1ccc2[nH]c(O)c(N=NC3=NC(=O)CS3)c2c1 | n | x
O=[N+]([O-])c1ccc(Cl)c(/C=N/N2CCN(Cc3ccccc3)CC2)c1 | n | x
CC(=O)Nc1ccc(S(=O)(=O)c2cc(O)ccc2O)cc1 | n | n
CC(C)C(=O)N1CCN(c2ccccc2NC(=O)c2cccc(Cl)c2)CC1 | -6.6 | n
O=C(CSc1nnc(COc2ccc(F)cc2)o1)N1c2ccccc2CCc2ccccc21 | -6.6 | n
O=C(O)Cc1coc2ccc3ccccc3c12 | n | n
SMILES | KCNQ2 block | KCNQ2 enhance
CCN(CC)S(=O)(=O)c1ccc(N2CCCCC2)c(C(=O)Nc2ccccc2N2CCOCC2)c1 | -8 | n
Cc1ccc(C(=O)NCC(c2ccco2)N2CCc3ccccc32)cc1C (stereo not drawn) | -6.2 | n
COc1ccc(S(=O)(=O)N2CCC(c3cc(-c4cccc5ccccc45)n[nH]3)CC2)cc1 | n | x
O=C(/C=C/c1ccccc1O)c1ccco1 | n | x
CCOC(=O)C1=C(COCCN)NC(C)=C(C(=O)OC)C1c1ccccc1Cl (stereo not drawn) | n | x
COc1ccc(OC)c(C(=O)NC(CC(N)=O)c2ccc(NCC3CC3)c([N+](=O)[O-])c2)c1 (stereo not drawn) | n | x
C[C@H](O)c1[nH]c2cc(F)ccc2c1[C@H](C)O | n | x
C[C@H]1[C@H](C)CC[C@]2(C)CC[C@]3(C)C(=CC[C@@H]4[C@@]5(C)CC[C@@H](O)[C@](C)(C(=O)O)[C@@H]5CC[C@]43C)[C@H]12 | -9.21 | n
NC(=O)C1CCN(C(=O)NC2CC(=O)N(c3ccc4c(c3)OCCO4)C2)CC1 (stereo not drawn) | n | n
O=C(CN(Cc1ccco1)C(=O)c1cccc(Cl)c1)Nc1c(Cl)cc(Cl)cc1Cl | -5.7 | n
Clc1ccc(CN2CCN(c3ncccn3)CC2)cc1 | n | x
COc1cc(NC(=O)c2ccc([N+](=O)[O-])cc2)ccc1NC(=O)C(C)C | n | n
Cc1ccc(C)c(N2C(=O)c3cc(N4CCOCC4)c([N+](=O)[O-])cc3C2=O)c1 | n | n
O=C1/C(=C/c2ccccc2F)SC(=S)N1CC(=O)N1CCCCC1c1cccnc1 (stereo not drawn) | n | n
CCCC1(C)NC(=O)c2ccccc2O1 (stereo not drawn) | n | n
Cc1c(NC(=O)CS(=O)(=O)c2ccccc2)c(=O)n(-c2ccccc2)n1C | n | x
COc1ccc(Cc2nc(C(=O)Nc3ccc(Cl)cc3)cs2)cc1 | -5.8 | n
CC1CCc2sc(C(=O)NNC(=S)NCC3CCCO3)cc2C1 (stereo not drawn) | n | n
O=C(COC(=O)CNC(=O)c1ccco1)NCc1ccc(F)cc1 | n | x
CC(=O)Oc1c(-c2ccco2)oc2ccccc2c1=O | n | 5.91
Cc1nn(C(C)(C)C)c(OC(=O)c2cccs2)c1Sc1ccccc1 | -8 | n

Screens from PubChem.
